In experiment [1] the target is Thioredoxin reductase 1, cytoplasmic (Rattus norvegicus) (UniProt O89049). The experiment can be described thus: qHTS Assay for Substrates of Mammalian Selenoprotein Thioredoxin Reductase 1 (TrxR1) (AID 488772).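 Also: NADPH fluorescence in the first read after selenite addition and not the 8 min delta; series mostly up to about 57 µM; 0% is about no effect; a drop in NADPH fluorescence below the no-compound background marks a TrxR1 substrate.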 The procedure, abridged:
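Quantitative HTS in Tris-HCl buffer at pH 7.5 with EDTA and Tween-20, using rat TrxR1, 400 uM NADPH and 400 uM selenite (final). A fall in initial NADPH fluorescence relative to background marked substrate behaviour.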
For orientation: In qHTS, concentration-response curves come from the screen itself.

The target is the same in experiment [2]. The experiment is described as follows: qHTS Assay for Inhibitors of Mammalian Selenoprotein Thioredoxin Reductase 1 (TrxR1) (AID 488773).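 Also: drop in NADPH fluorescence over an 8 min run after selenite addition; series mostly up to about 57 µM; % is scaled to controls: 0 for no effect and ±100 for the full control effect; nearly all actives have a fitted effect of over 40% in size.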 Particulars: Potency: inhibition. The procedure, abridged: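 Steps: enzyme (90 nM) plus NADPH (400 uM final), 5 min at ~22 deg C; compound added, 15 min; selenite (400 uM final) added; fluorescence followed for 8 min. Concentration-response curves derived from the normalized delta values.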

Experiment [3] has as its target Flap endonuclease 1 (Homo sapiens) (UniProt P39748). The experiment is described as follows: qHTS Validation Assay for the Inhibitors of Human Flap endonuclease 1 (FEN1) (AID 488816). Also: potency is read from the fitted curve at half-maximal effect. A digest of the protocol: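 Readings taken at 0 and 15 min after starting the reaction with 50 nM (final) substrate supplied the signal. Compounds had first sat with 10 nM FEN1 reagent for 15 min at room temperature. Values come from Hill-equation concentration-response fits.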

Experiment [4] has as its target M-phase phosphoprotein 8 (Homo sapiens) (UniProt Q99549). The experiment is described as follows: qHTS Validation Assay for Inhibitors for MPP8 Chromodomain Interactions with Methylated Histone Tails (AID 488949).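 Also: AlphaScreen signal from MPP8 chromodomain bound to biotinylated H3K9me3 peptide; top concentration of the series differs between compounds; % is scaled to controls: 0 for no effect and ±100 for the full control effect; nearly all actives have a fitted effect of over 55% in size.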 A digest of the protocol:
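AlphaScreen proximity signal from streptavidin donor and Ni-chelate acceptor beads (10 ug/mL each) reported binding of MPP8 to trimethyl-K9 H3(1-18) peptide, both at 50 nM. The complex formed 30 min before a 30 min compound exposure at room temperature, in PBS pH 7.4.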

Experiment [5] addresses Chromobox protein homolog 1 (Homo sapiens) (UniProt P83916). The experiment is described as follows: qHTS Validation Assay for Inhibitors of HP1-beta Chromodomain Interactions with Methylated Histone Tails (AID 488953).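 Also: loss of AlphaScreen luminescence from HP1-beta binding biotinylated H3K9me3 peptide; series mostly up to about 110 µM; % is scaled to controls: 0 for no effect and ±100 for the full control effect; nearly all actives have a fitted effect of over 50% in size.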 A digest of the protocol:
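HP1-beta (50 nM) was preincubated 30 min at room temperature with biotinylated H3(1-18)K9me3 peptide (50 nM) in PBS pH 7.4, 0.01% Tween-20, then with compounds 30 min. AlphaScreen signal was read after streptavidin donor/nickel chelate acceptor beads (10 ug/mL final).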

Experiment [6] in a line: Validation screen for small molecules that induce genotoxicity in human embryonic kidney (HEK293T) cells expressing luciferase-tagged ELG1 (AID 493106). Also: potency is read from the fitted curve at half-maximal effect. The procedure, abridged:
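HEK293T cells expressing luciferase-tagged ELG1 were exposed to compound or DMSO vehicle for 16 hr at 37 °C, 5% CO2. Genotoxic stress raises ELG1 levels, so increased luciferase signal after ONE-Glo addition and 30 min at room temperature marks hits.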

Experiment [7] can be described thus: qHTS for Inhibitors of Cell Surface uPA Generation: Validation Assay (AID 493164).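 Also: RAW 264.7 macrophage cells exposed to compound for 18 h; 0% is about no effect.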 The procedure, abridged:
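RAW 264.7, 4000 cells/well, o/n plating; cpd 7-pt 1:5 dilution 2.45 nM–38.3 uM final; 18 h, 37 C/5% CO2; ATP-Lite, 5 s luminescence exposure.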

Experiment [8] addresses Methanococcus maripaludis chaperonin (MmCpn) (UniProt Q6LX38). The experiment can be described thus: High-Throughput Screening for Modulators of Cytosolic Chaperonin Activity: MmCpn Primary Screen (AID 488978).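 Also: 50 nM MmCpn enzyme hydrolysing 30 µM ATP at 37 °C; 0% is about no effect.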 A digest of the protocol:
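ATPase activity of 50 nM MmCpn was assayed with 30 uM ATP, 10 minutes at 37C, after a 5 min compound preincubation at room temperature. ADP production was read as HTRF emission at 590 and 665 nm.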

The target of experiment [9] is Transient receptor potential cation channel subfamily V member 1 (Homo sapiens) (UniProt Q8NER1). The experiment is described as follows: HTS Assay for Compounds that Act as Enhancers of the Vanilloid Receptor 1 (AID 488979). Also: 0% is about no effect. The procedure, abridged: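 Calcium influx kinetics via Fluo-8 (480/520 nm) in TRPV1-expressing cells, 2000/well cultured overnight at 35.5C. Compound-alone read 3 min (agonist phase), followed by EC20 capsaicin challenge for 2 min (enhancer phase).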

In experiment [10] the target is Thyrotropin receptor (Homo sapiens) (UniProt P16473). The experiment is described as follows: qHTS Assay for Antagonists of the Thyroid Stimulating Hormone Receptor (AID 488980). Also: series mostly up to about 58 µM; 0% is about no effect. A digest of the protocol:
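Inhibition of cAMP raised by EC80 TSH (4 nM final) was read by HTRF, with lysate cAMP competing against cAMP-d2 for cryptate antibody after 30 min at room temperature. The cells were transfected HEK293 held in phosphodiesterase inhibitor RO 20-1724 at 70 uM.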

In experiment [11] the target is D(1A) dopamine receptor (Homo sapiens) (UniProt P21728). The experiment can be described thus: HTS Assay for Allosteric Agonists of the Human D1 Dopamine Receptor: Primary Screen for Agonists (AID 488981). Also: 0% is about no effect. A digest of the protocol: (§1)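 Calcium flux in an inducible, force-coupled HEK293 Trex D1 line (overnight at 30 C): agonist mode is the 180 s kinetic read after compound; potentiator mode is the following 180 s read after dopamine at EC20.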

Experiment [12] shares this target. The experiment is described as follows: HTS Assay for Allosteric Agonists of the Human D1 Dopamine Receptor: Primary Screen for Potentiators (AID 488982). Also: 0% is about no effect. The procedure, abridged:
as §1

Experiment [13] shares this target. The experiment can be described thus: HTS Assay for Allosteric Agonists of the Human D1 Dopamine Receptor: Primary Screen for Antagonists (AID 488983).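 Also: calcium flux response to an EC80 dopamine challenge measured with no-wash dye; % is scaled to controls: 0 for no effect and ±100 for the full control effect; nearly all actives have a fitted effect of over 65% in size.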 The procedure, abridged:
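Tetracycline-induced HEK293 T-REx cells expressing force-coupled D1 were plated overnight at 30 C, dye-loaded for calcium, and read kinetically. Compounds were pinned in, then an EC80 dopamine challenge followed after 180 s to reveal antagonism.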

Experiment [14] concerns the target Thyrotropin-releasing hormone receptor (Homo sapiens) (UniProt P34981). The experiment can be described thus: qHTS for Small Molecule Agonists and Allosteric Enhancers of Human TRH Receptor: Validation Screen for Agonists (AID 493127;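 active = calcium activation more than 3 SD above the typical response in the agonist read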;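 also: intracellular calcium rise by fluo-8 fluorescence before TRH EC20 addition; 0% is about no effect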). Particulars: TRH receptor agonist cell assay; at 2 µM; stronger effect = higher value. The procedure, abridged: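 TRHR-expressing cells were plated overnight in serum-containing medium, then loaded with fluo-8 calcium dye at room temperature for 30 min–1.5 h. After a 10 s baseline, compound was pin-transferred and calcium fluorescence (ex 480/em 530) read kinetically for agonist response.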

Experiment [15] deals with Galactokinase (Homo sapiens) (UniProt P51570). The experiment is described as follows: qHTS Validation Assay for Inhibitors of Human Galactokinase (GALK) (AID 493189). Also: 0% is about no effect. A digest of the protocol: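 Inhibition was measured as remaining ATP, detected by luciferase luminescence after a 1 h room-temperature reaction. Final conditions: 5 nM GALK, 100 uM galactose, 35 uM ATP, pH 8.0 HEPES buffer.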

The nature of experiment [16]: Validation screen for small molecules that induce DNA re-replication in SW480 colon adenocarcinoma cells (AID 504364). Also: 0% is about no effect. The procedure, abridged: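 SW480 cells seeded at 250 per well were exposed to compound or DMSO for 48 hr at 37 C, 5% CO2, then stained with Hoechst for 40 min. DNA content per nucleus was imaged (405 nm ex, 500-530 nm em).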
In experiment [17] the target is ATPase family AAA domain-containing protein 5 (Homo sapiens) (UniProt Q96QE3). The experiment is described as follows: Validation screen for small molecules that inhibit ELG1-dependent DNA repair in human embryonic kidney (HEK293T) cells expressing luciferase-tagged ELG1 (AID 493107).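 Also: cells co-treated with the DNA-damaging agent 5-fluorouridine alongside compound; series mostly up to about 46 µM; % is scaled to controls: 0 for no effect and ±100 for the full control effect; inhibitors lower the ELG1-luciferase luminescence signal; nearly all actives have a fitted effect of over 70% in size.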 A digest of the protocol:
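HEK293T cells expressing luciferase-tagged ELG1 were co-treated with 5-fluorouridine and compound or DMSO for 16 hr at 37 °C, 5% CO2. Luciferase activity was then read with ONE-Glo after 30 min at room temperature; suppressed signal indicates blocked ELG1 function.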

A short description of experiment [18]: Nrf2 qHTS screen for inhibitors: Validation (AID 493153; active = well fitted inhibition curve with a large enough effect in the main read-out, with a control signal flat, not every such curve was filed as active). Particulars: Potency: luciferase luminescence; viability change: measured here: cytotoxicity max response. A digest of the protocol:
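A549 cells carrying an ARE-driven firefly luciferase reporter, in 5% FBS OPTI-MEM, were treated with compounds in concentration-response for 18-24 h at 37°C. Viability was read by CellTiter-Fluor fluorescence, then Nrf2 activity by luciferase luminescence.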

SMILES strings stand for the structures. Inconclusive results are not listed. Calls of active or inactive are those of the source. Unless noted, calls follow the shape of the dose curve; as a rule, active = well fitted curve in the direction sought with a large enough effect; inconclusive = small, poorly fitted or top-dose-only effect, or another doubt; inactive = no such curve, though single readings can be large; an effect the other way counts as inactive or inconclusive.

Flap endonuclease 1 (Homo sapiens), sequence (P39748 whole entry, looked up): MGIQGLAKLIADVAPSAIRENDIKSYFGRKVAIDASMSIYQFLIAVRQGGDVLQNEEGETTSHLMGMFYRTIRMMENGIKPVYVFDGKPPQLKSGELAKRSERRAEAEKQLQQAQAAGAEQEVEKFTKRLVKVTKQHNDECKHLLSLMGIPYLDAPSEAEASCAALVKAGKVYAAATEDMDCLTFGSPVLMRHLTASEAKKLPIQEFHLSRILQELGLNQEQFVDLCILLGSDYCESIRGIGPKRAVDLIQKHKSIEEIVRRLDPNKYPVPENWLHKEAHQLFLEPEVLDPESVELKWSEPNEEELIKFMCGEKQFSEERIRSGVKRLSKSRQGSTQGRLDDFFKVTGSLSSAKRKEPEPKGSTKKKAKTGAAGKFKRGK
Thioredoxin reductase 1, cytoplasmic (Rattus norvegicus), sequence (O89049 whole entry, looked up): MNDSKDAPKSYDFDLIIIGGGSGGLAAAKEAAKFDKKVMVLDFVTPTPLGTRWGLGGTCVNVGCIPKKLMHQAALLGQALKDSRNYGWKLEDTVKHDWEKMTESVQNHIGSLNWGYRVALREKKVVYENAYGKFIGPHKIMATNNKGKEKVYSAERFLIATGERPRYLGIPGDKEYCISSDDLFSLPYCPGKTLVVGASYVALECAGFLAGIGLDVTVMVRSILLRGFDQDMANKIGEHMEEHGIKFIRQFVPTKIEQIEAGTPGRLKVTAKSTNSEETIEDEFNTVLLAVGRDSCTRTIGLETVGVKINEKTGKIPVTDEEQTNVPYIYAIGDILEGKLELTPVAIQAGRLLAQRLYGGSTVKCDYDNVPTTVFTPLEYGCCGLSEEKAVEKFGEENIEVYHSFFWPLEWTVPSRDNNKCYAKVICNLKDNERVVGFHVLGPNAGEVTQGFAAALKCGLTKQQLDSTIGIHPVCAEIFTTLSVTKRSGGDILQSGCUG
Galactokinase (Homo sapiens), sequence (P51570 whole entry, looked up): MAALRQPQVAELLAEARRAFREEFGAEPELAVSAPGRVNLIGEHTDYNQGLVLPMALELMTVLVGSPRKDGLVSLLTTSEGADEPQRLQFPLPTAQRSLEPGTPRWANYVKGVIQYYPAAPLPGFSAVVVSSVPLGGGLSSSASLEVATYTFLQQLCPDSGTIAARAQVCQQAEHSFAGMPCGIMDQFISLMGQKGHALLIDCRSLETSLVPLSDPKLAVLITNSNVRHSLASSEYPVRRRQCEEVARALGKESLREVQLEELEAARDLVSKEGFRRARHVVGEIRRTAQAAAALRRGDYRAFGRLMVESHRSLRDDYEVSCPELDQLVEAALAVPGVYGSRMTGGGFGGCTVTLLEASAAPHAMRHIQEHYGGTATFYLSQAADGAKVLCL
M-phase phosphoprotein 8 (Homo sapiens), sequence (Q99549 whole entry, looked up): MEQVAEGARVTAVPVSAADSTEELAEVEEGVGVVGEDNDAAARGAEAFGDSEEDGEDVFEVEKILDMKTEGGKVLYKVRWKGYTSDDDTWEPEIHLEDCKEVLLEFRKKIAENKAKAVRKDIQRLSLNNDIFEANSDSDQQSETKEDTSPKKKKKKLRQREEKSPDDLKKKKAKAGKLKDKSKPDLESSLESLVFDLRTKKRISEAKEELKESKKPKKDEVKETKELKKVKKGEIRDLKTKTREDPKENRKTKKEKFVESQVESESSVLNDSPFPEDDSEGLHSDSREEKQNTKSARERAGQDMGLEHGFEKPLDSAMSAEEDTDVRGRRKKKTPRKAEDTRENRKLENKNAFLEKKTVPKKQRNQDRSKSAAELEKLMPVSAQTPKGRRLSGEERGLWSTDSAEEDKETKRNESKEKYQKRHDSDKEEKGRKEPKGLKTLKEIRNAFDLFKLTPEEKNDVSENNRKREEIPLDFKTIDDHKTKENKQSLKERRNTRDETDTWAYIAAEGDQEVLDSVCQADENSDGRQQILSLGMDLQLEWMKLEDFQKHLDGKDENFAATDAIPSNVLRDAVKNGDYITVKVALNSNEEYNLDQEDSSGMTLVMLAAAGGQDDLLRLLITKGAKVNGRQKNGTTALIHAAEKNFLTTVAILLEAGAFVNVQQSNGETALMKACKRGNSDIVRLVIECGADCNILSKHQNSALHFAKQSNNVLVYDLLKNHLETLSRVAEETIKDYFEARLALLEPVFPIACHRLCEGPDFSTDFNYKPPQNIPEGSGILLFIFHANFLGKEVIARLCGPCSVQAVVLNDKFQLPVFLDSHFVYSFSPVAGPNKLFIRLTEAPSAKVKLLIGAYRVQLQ
Transient receptor potential cation channel subfamily V member 1 (Homo sapiens), sequence (Q8NER1 whole entry, looked up): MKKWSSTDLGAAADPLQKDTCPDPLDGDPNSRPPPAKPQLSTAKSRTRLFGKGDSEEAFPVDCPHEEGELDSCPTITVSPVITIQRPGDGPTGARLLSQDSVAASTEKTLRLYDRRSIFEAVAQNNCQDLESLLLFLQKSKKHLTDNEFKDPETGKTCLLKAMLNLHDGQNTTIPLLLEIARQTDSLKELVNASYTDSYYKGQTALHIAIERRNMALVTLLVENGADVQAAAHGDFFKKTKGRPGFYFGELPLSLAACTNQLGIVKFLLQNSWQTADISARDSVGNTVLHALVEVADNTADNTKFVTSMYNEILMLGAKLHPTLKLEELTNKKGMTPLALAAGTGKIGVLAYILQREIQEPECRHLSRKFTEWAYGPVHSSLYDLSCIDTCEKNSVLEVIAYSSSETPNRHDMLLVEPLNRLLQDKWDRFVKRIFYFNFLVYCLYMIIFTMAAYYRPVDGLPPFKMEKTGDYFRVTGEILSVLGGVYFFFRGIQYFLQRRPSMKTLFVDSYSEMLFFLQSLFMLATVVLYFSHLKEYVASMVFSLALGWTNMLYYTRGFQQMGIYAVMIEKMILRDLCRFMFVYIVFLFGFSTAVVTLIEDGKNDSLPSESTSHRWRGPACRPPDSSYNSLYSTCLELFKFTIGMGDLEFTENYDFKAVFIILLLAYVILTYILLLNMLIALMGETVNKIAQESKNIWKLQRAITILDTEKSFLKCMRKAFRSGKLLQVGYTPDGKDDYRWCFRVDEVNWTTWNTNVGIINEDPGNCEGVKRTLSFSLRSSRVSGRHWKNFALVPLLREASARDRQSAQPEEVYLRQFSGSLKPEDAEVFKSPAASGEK
Thyrotropin receptor (Homo sapiens), sequence (P16473 whole entry, looked up): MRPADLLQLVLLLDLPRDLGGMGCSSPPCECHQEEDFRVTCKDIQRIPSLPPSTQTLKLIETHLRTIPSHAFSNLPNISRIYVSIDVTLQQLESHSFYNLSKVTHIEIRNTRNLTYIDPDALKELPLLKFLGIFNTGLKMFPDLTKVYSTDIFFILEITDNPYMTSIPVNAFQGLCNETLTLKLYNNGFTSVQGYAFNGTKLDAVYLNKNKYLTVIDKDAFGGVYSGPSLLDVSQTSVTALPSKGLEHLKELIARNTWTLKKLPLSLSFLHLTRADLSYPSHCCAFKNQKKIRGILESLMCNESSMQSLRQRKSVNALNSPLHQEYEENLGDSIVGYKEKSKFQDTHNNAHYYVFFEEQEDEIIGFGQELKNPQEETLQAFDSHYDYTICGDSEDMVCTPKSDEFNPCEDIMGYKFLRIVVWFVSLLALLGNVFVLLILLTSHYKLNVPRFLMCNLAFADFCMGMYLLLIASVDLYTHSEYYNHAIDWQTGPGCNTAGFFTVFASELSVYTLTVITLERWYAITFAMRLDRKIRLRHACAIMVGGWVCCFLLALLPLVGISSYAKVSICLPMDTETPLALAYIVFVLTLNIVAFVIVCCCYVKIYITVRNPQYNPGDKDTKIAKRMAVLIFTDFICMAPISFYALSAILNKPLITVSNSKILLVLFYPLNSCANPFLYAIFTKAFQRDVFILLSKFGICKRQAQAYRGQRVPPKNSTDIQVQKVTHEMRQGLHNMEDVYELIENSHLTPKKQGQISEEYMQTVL
Methanococcus maripaludis chaperonin (MmCpn), sequence (Q6LX38 1-543): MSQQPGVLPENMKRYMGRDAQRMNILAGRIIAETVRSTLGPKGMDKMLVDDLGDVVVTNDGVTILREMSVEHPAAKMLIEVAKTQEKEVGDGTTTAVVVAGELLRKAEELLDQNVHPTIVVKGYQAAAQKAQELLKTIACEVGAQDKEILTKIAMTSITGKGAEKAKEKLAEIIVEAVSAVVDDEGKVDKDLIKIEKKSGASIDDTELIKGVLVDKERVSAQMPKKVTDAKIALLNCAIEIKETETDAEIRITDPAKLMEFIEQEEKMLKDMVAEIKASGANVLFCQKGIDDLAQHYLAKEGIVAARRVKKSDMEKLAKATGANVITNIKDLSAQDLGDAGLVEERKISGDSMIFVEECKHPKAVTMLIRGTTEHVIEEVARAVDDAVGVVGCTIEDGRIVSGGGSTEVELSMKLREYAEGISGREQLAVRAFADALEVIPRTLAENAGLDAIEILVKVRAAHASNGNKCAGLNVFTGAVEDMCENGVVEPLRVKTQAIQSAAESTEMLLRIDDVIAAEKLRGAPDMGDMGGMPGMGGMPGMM
Thyrotropin-releasing hormone receptor (Homo sapiens), sequence (P34981 whole entry, looked up): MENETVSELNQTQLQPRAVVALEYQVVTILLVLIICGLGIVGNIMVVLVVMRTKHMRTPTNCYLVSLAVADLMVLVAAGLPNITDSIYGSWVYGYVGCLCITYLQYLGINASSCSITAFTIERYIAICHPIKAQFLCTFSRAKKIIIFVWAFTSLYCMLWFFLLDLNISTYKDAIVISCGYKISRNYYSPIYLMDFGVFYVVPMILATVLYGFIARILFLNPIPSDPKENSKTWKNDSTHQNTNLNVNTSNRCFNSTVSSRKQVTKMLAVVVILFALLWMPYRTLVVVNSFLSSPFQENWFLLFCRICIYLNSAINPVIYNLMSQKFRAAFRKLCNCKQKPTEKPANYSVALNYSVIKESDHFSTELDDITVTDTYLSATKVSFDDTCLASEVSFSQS
Chromobox protein homolog 1 (Homo sapiens), sequence (P83916 whole entry, looked up): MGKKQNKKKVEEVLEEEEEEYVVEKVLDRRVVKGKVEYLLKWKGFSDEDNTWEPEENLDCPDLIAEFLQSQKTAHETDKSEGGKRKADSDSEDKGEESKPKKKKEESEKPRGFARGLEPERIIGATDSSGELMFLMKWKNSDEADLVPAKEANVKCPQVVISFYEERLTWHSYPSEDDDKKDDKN

Consider `C#C[C@]1(O)CC[C@H]2[C@@H]3CCC4=Cc5oncc5CC4(C)[C@H]3CCC21C` (stereo partly drawn), for which the Potency entry in experiment [1], in experiment [2], in experiment [3], in [4], in experiment [5] and in [6] was “inactive” each time. The result in experiment [7] was inactive.
Regarding `O=C(c1cc(O)c(O)c([N+](=O)[O-])c1)c1ccccc1F`, the Potency result in experiment [1], in experiment [2], in experiment [11], in experiment [12], in [13] and in experiment [6] was “inactive” each time. The Potency result in experiment [15] and in experiment [16] was “inactive” each time. Also, the Potency in experiment [3] was 21.2 µM (active). In addition, the outcome in experiment [8], in [9], in experiment [10] and in experiment [7] was inactive. Also, the activation in [14] was -0.125% (inactive).
On to `CNCC[C@H](Oc1ccc(C(F)(F)F)cc1)c1ccccc1`, for which the Potency result in experiment [1], in experiment [2], in experiment [3], in experiment [4], in experiment [12] and in experiment [6] was “inactive” in each case. The Potency entry in experiment [17], in [18], in experiment [15] and in experiment [16] was “inactive” throughout. Also, the compound was classed as inactive in experiment [10] and in experiment [7]. Also, the activation in [14] is 14.1% (inactive). Also, the viability change in experiment [18] came out at 1.58%.
For the compound `COc1ccc(NC(=O)/C=C/c2ccc(Cl)cc2)cc1`, the Potency entry in [1], in [2], in [3], in [4], in experiment [11] and in experiment [13] was “inactive” each time. For the same compound, the Potency result in experiment [18] and in experiment [16] was “inactive” each time. Also, the compound was classed as inactive in experiment [8], in experiment [9], in experiment [10] and in experiment [7]. Further, the Potency in experiment [6] is 2.59 µM (active). The activation in experiment [14] is 1.19% (inactive). Further, the viability change in experiment [18] is -1.36%.
As to `C=CC(C)=C[C@@]1(C)SC(=O)C(C)=C1O`, the Potency entry in [1], in experiment [2], in experiment [3], in experiment [4], in experiment [11] and in experiment [12] was “inactive” throughout. In addition, the Potency entry in experiment [13], in [6], in [17] and in [18] was “inactive” in each case. Also, the compound was classed as inactive in experiment [8] and in experiment [7]. Also, in experiment [18], the viability change was determined as 1.42%.
Take `O=c1[nH]c2cc([N+](=O)[O-])c([N+](=O)[O-])cc2[nH]c1=O`: the Potency entry in experiment [1], in [2], in experiment [4], in experiment [5], in experiment [11] and in [13] was “inactive” each time. Further, the Potency result in experiment [6], in [17], in experiment [18], in experiment [15] and in experiment [16] was “inactive” throughout. For the same compound, the call in experiment [8], in experiment [9], in [10] and in experiment [7] was inactive. The activation in [14] was 1.31% (inactive). In experiment [18], the viability change was determined as 0.435%.
With `OC[C@H]1O[C@@H](n2cnc3c(NC4CCCCC4)ncnc32)[C@H](O)[C@@H]1O`, the Potency entry in [1], in experiment [2], in experiment [3], in [4], in [5] and in experiment [11] was “inactive” in each case. The Potency entry in experiment [12], in experiment [13], in [6], in experiment [18], in experiment [15] and in [16] was “inactive” throughout. Besides, the result in experiment [9], in experiment [10] and in experiment [7] was inactive. Moreover, the activation in experiment [14] is 0.562% (inactive). Moreover, the viability change in experiment [18] was found to be 2.64%.
For the compound `O=C(O)[C@@H]1C[C@@H](C(=O)O)N1`, the Potency result in experiment [1], in [2], in [3], in experiment [4], in experiment [5] and in experiment [11] was “inactive” in each case. Moreover, the Potency entry in experiment [12], in [13], in experiment [6], in experiment [18], in experiment [15] and in [16] was “inactive” each time. Also, the result in [9] and in experiment [7] was inactive. In addition, the activation in experiment [14] was 1.06% (inactive). The viability change in experiment [18] came out at 2.33%.

Source of the values: PubChem BioAssay (NCATS).
